The whole screen tested about 140,000 compounds, of which about 220 (0.16%) were called active. The sample as a whole holds a higher share of actives than the screen did. A number with no mark means an inactive call. Rule as the data show it: active = inhibition above about 50%; inactive = the rest.

What is called inhibition is the drop in the measured response relative to a control, in per cent.

This test concerns YopH tyrosine phosphatase [Yersinia enterocolitica]. The test is described as follows: YopH tyrosine phosphatase inhibitors, primary screen, biochemical, fluorescence Ex485/Em525 (AID 898). The settings on record: active compounds read high, concentration not given here.
As for `Cc1ccc(-c2csc(NNC(=O)c3ccccc3)n2)cc1`, the inhibition was -36.8%. `O=C(Nc1nnc(SCc2ccccc2Cl)s1)c1cccc([N+](=O)[O-])c1`: the inhibition was -19.7%. As for `CCCCc1cc2c(s1)CCCC/C2=N/O`, the inhibition was -2.52%. With `O=[N+]([O-])c1ccc(N/N=C2/CCCCC2c2ccccn2)c([N+](=O)[O-])c1` (stereo not drawn), the inhibition is -15.4%. The value for `CC(=O)Nc1cccc(/C(C)=N/NC(=O)c2c(-c3ccccc3Cl)noc2C)c1` was -32.1%. The value for `C=CCOc1ccc(/C=N/NC(=O)C(C)Sc2ccccn2)cc1OCC` (stereo not drawn) was -28.1%. With `CCOC(=O)CN1C(=O)N[C@@H](c2ccc(Br)cc2)C(C(C)=O)=C1C` the figure was -19.8%; with `CC(=O)c1c(C)[nH]c(C(=O)OCC(=O)Nc2sc3c(c2C#N)CCCC3)c1C`, -24.9%; with `O=C(CN1C(=O)/C(=C\c2ccc(C(F)(F)F)cc2)Sc2ccccc21)NCc1ccco1`, -14.7%. `O=C(NC1CCCCCC1)c1cccnc1Sc1ccc(Cl)cc1`: the inhibition is -17.2%. With `CN(C)c1ccc(/C=N/N(Cc2ccccc2)c2ccccc2)cc1`, the inhibition is -23.4%. As to `COc1ccc(C(CC(=O)c2ccccc2)S(=O)(=O)c2ccccc2)cc1` (stereo not drawn), the inhibition was -12.2%. With `CC1(c2cccc([N+](=O)[O-])c2)CC(C)(C)N(C(=O)c2ccccc2)c2ccccc21` (stereo not drawn) the figure was -13.3%; with `COc1ccc2oc(-c3cccc(NC(=O)CSc4ccc(Cl)cc4)c3)nc2c1`, -28.2%. With `Cc1scc(C(=O)NNC(=S)NCC(C)C)c1C` the figure was -19.1%. The value for `CCC(=O)Nc1c(C)n[nH]c1C` was -26.6%; that for `Cc1cc(C(=O)CSc2nc(N)cc(=O)[nH]2)c(C)n1-c1cccc(F)c1` was -16.4%. Regarding `O=C(OCc1ccc(Br)cc1)c1cccc(-c2nnc(-c3ccccc3)o2)c1`, the inhibition was -11.6%.

`Cc1cc([N+](=O)[O-])ccc1NC(=O)C1CCCO1` (stereo not drawn): the inhibition was -25.6%.

Regarding `CCCCN=C1C([N+](=O)[O-])=CC=C2C1=NC1(CCCCC1)N2O`, the inhibition was -23.5%. For the molecule `COC1=CCC2([N+](=O)[O-])CN(CC(=O)O)CC1([N+](=O)[O-])C2` (stereo not drawn), the inhibition was -24.9%. Regarding `Cc1nc2ccccc2n1CC(=O)N/N=C/c1cccs1`, the inhibition is -17.2%. In the case of `Cc1ccc(/C=C/C(=O)Nc2cc(S(=O)(=O)N3CCCCCC3)ccc2OCC(F)(F)F)o1`, the inhibition was 7.49%. For the molecule `Cc1ccc(CCCOC(=O)C[N+]2(C)CCCC2)cc1`, the inhibition was -21.4%. With `COC(=O)c1sc(N)c(C(=O)OC)c1COC(=O)CNS(=O)(=O)c1ccc(C)cc1` the figure was -21.7%. In the case of `COc1ccc(C/C(C)=N/NC(=O)c2cc(C)oc2C)cc1`, the inhibition is -13.9%. The value for `CN1CCN(c2ccc(NC(=O)c3ccc4c(c3)[nH]c(=O)n4Cc3ccc(F)cc3)cc2)CC1` was -24.8%; that for `O=C(COC(=O)c1cc2c(s1)CCCC2)NCc1ccccc1Cl` was -45.2%. With `CCOc1ccc(Oc2nc(C)cc(OC)n2)nn1` the figure was -16%; with `O=C(CSc1nc2ccccc2[nH]1)Nc1nc(-c2ccccc2)c(-c2ccccc2)o1`, -23.6%.

For the molecule `COCCCNC(=O)Cn1cc(/C=C(\C#N)C(=O)N2CCN(c3ccccc3)CC2)c2ccccc21`, the inhibition is -25.6%. With `CCN(CC)CCn1c(/N=C/c2cc(Br)ccc2O)nc2ccccc21` the figure was -20.7%; with `CCNC(=S)N(CCc1c(C)[nH]c2ccc(C)cc12)Cc1ccco1`, -11.6%; with `CC1CCN(C2=NC(=O)/C(=C/c3cn[nH]c3-c3ccccc3)S2)CC1`, -21.6%.

With `O=C(NC(CC(=O)N1CCN(c2ccccc2)CC1)c1ccccc1)c1ccccc1Cl` (stereo not drawn), the inhibition was -12%. With `Cc1ccc(C)c(NC(=O)C(OC(=O)c2ccc(C)s2)c2ccccc2)c1` (stereo not drawn) the figure was -11.6%; with `O=C(Nc1ccccc1Cc1ccccc1)c1ccc2c(c1)SC1=NS(=O)(=O)CCN12`, -31.8%; with `CCCCCOc1ccc(/C=C/C(=O)NCCc2nc3ccccc3[nH]2)cc1OC`, -36.7%.

Turning to `Cc1coc2c(O)cc3c(c12)OC1(N2CCCCC2)C(=O)NCCCC31` (stereo not drawn), the inhibition was 73% (active). As to `Cc1ccc(S(=O)(=O)N(CC(=O)Nc2cccc([N+](=O)[O-])c2)Cc2ccc(Cl)cc2)cc1`, the inhibition is -31.4%.

For the molecule `CCc1cccc(CC)c1NC(=O)COc1ccccc1C(=O)c1cc(C#N)c(=O)n(C2CCCCC2)c1`, the inhibition was -24.5%. The value for `COc1ccc(NC(=O)c2sc(N3CCOCC3)nc2-c2ccccc2)c(OC)c1` was -1.88%; that for `CN1CCN(c2ccc(S(=O)(=O)N3CCCCC3)cc2NC(=O)Cc2ccccc2F)CC1` was -23.6%.

Consider `C/C(=N\NC(=O)CCn1nc(C)cc1C)C(C)(C)C`, for which the inhibition is -8.98%.

With `Nc1nnc(SCC(=O)OCc2ccc(Cl)c(Cl)c2)s1`, the inhibition is -17.1%. Consider `COc1ccc(OCCNS(=O)(=O)Cc2ccccc2)cc1`, for which the inhibition is -30.4%.

For the molecule `COCCNC(=O)c1ccccc1NS(=O)(=O)c1ccc(C)c([N+](=O)[O-])c1`, the inhibition was -4.7%. In the case of `C/C(=N\NC(=O)CSc1nc2ccccc2c(=O)n1-c1ccccc1C)c1cccs1`, the inhibition was -17%. With `CCOc1ccc(Br)cc1S(=O)(=O)Nc1cccc(S(=O)(=O)N(CC)CC)c1` the figure was -29.5%.

Take `O=C(NC(=S)Nc1cc(C(F)(F)F)ccc1N1CCOCC1)c1ccc(-c2cccc(Cl)c2)o1`: the inhibition was -11.4%. The value for `O=C(NCCC1=CCCCC1)c1ccc(Cl)c([N+](=O)[O-])c1` was -21.9%; that for `O=C(CN1CCN(c2ccccn2)CC1)N1CCc2ccccc21` was -10%; that for `Cc1ccc(S(=O)(=O)Nc2nc(C)cc(N/N=C/c3ccc(O)cc3)n2)cc1` was -24.5%. As for `CC(C)OCCCNC(=O)c1cc(Sc2ccc(F)cc2)nc2ccccc12`, the inhibition was -10.5%. Take `COc1ccccc1-c1nnc(NC(=O)c2ccc3ncsc3c2)o1`: the inhibition was -9.55%.

Take `CCN1CCC2(CC1)N=C(c1ccc(F)cc1)C(=S)N2C(=O)c1ccc(C)cc1`: the inhibition is 77.9% (active).

For `NC1=NN(c2cccc(C(=O)O)c2)C(=O)C1`, the inhibition is -7.9%. The value for `CC1(c2ccccc2)CC(C)(C)N(C(=O)c2cc([N+](=O)[O-])cc([N+](=O)[O-])c2)c2ccccc21` (stereo not drawn) was -29.6%; that for `Cc1ccc(N(C(=O)C(F)(F)F)C(C(=O)NC2CCCCC2)c2ccncc2)cc1C` (stereo not drawn) was -8.07%; that for `CCN(CC)S(=O)(=O)c1ccc(C)c(NC(=O)COc2ccc(Br)cc2Cl)c1` was -2.1%. For `Cc1ccc(O)c(-c2cc(C(=O)Nc3c(C)n(C)n(-c4ccccc4)c3=O)[nH]n2)c1`, the inhibition was -27%. The value for `CCOC(=O)c1c(/N=C/c2cc(C)ccc2O)sc2c1CCC2` was -9.28%; that for `CC(=O)c1c(O)cc2n(c1=O)-c1ccc(Cl)cc1C2(C)C` was -21.9%; that for `COC(=O)NNC(=O)C1CCC(C)CC1` (stereo not drawn) was -19.5%. For `COc1ccc2c(c1)CC[C@@H]1[C@@H]2CC[C@]2(C)C(=O)CC[C@@H]12`, the inhibition was -40.8%. For `CC(C)Cc1nn2c(=O)cc(O)nc2s1`, the inhibition is -35.6%.

Take `CC1(C)C2CC=C(/C=N/NC(=O)c3ccc(Cl)cc3)C1C2` (stereo not drawn): the inhibition is -29.6%. `NC1=NC(=O)S/C1=C\c1ccc(O)cc1`: the inhibition is -36.5%. The value for `CC(C)(C)C(=O)NC(NC(=S)Nc1ccc(S(N)(=O)=O)cc1)C(Cl)(Cl)Cl` (stereo not drawn) was -18.5%; that for `Cc1ccc(NC(=O)CN(C)Cc2ccc(F)cc2)c([N+](=O)[O-])c1` was -24.9%; that for `Cc1ccc(S(=O)(=O)N2CCOCC2)cc1C(=O)NC(=S)N(Cc1ccccc1)C(C)C` was -13.5%.

Consider `CC(=O)Nc1ccc(C(=O)OCC(=O)Nc2ccc([N+](=O)[O-])cc2C(F)(F)F)cc1`, for which the inhibition is -15.8%.

Regarding `CCCN1C(=O)C(Cc2nc3ccccc3c(=O)n2-c2ccccc2)c2cc(C)ccc21` (stereo not drawn), the inhibition is -10.9%.

With `Cc1cc(C)c(C2C3=C(Nc4c2c(C)nn4-c2ccccn2)c2ccccc2C3=O)c(C)c1` (stereo not drawn), the inhibition is -0.15%. Consider `CC/C(=N\NC(=O)c1ccccc1Cl)c1ccc(Br)s1`, for which the inhibition was -30%. On to `COC(=O)Cc1csc(/N=C/c2c(O)n(-c3cccc(C(F)(F)F)c3)c(=O)c3ccccc23)n1`, for which the inhibition was -22.8%. The value for `CC1=C(C)CC(C(=O)NNC(=O)c2csc3c2CCC(C(C)(C)C)C3)C(C(=O)O)C1` (stereo not drawn) was -33.4%; that for `CCCCCC(=O)Nc1ccc(S(=O)(=O)Nc2ccc(Cl)nn2)cc1` was -13.3%; that for `CCCc1nc(SCC(=O)Nc2ccc(S(=O)(=O)N(C)C)cc2)c2ccccc2n1` was -25.4%. Turning to `C[n+]1ccccc1C1CCCC/C1=N\Nc1ccc([N+](=O)[O-])cc1[N+](=O)[O-]` (stereo not drawn), the inhibition was 3.63%.

As to `Cc1ccccc1Cn1nc(C)c(NC(=O)C(F)(F)F)c1C`, the inhibition is -28.6%.

Turning to `Cc1ccc2c(c1)C1CN(C)CCC1N2C(=O)c1ccccc1NS(=O)(=O)c1ccc(F)cc1C` (stereo not drawn), the inhibition was -30.2%. In the case of `Cn1cnc(C(F)(F)F)c1-c1ccc([N+](=O)[O-])cc1`, the inhibition was -26.6%. Turning to `CCCCOc1ccc(NC(=O)[C@@H]2CCCN2C(=O)C2CCN(S(=O)(=O)c3ccc(C)cc3)CC2)cc1`, the inhibition is -8.82%. Consider `CCCCOC(=O)c1ccc(NC(c2ccc(C)cc2)P(=O)(OC)OC)cc1` (stereo not drawn), for which the inhibition was -6.33%. With `CCCCNC(=O)CCn1c(=O)c2ccccc2n(Cc2cc(C)ccc2C)c1=O` the figure was -41.6%. `Cc1ccc(-n2c(SCC(=O)Nc3ncc(Cl)cc3Cl)nc3ccccc32)cc1`: the inhibition is 8.79%. `COc1ccc(-n2c(C)cc(C(=O)CSc3nnc(-c4cccs4)o3)c2C)cc1`: the inhibition was -23.9%.

The record behind these values is PubChem BioAssay AID898 (University of Pittsburgh Molecular Library Screening Center, 2007).
